Shown are actives, neighbours in structure and some others; about 19% of the full set was active somewhere.
SW480 rereplic – induces DNA re-replication in SW480 colon adenocarcinoma cells. Potency, µM (top dose mostly 46.1 µM), for the others: at the top dose re-replication activation, actives largely listed as activators. AID 624297. actives 1.8% (n = 340,000). SW480 DNA re-replication, Hoechst DNA content imaging, 48 h; also: potency is read from the fitted curve at half-maximal effect; % of control where 0% means no effect; nearly all actives have a fitted effect of over 55% in size
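Compounds, transferred as 23 nL by pin tool, were incubated with cells for 48 hr; DNA content per nucleus was then quantified by Hoechst staining and fluorescence plate imaging.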
DT40 TDP1 CPT – DT40-hTDP1 cell growth loss with CPT; chicken DT40 Tdp1-/-;hTDP1 cells + 20 nM CPT, ATP luminescence, 48 h; Potency, µM (top dose mostly 46.2 µM), without a hit: top-dose activity change, negative = growth inhibition, most hits filed as inhibitors; actives 12% (n = 420,000); AID 686979; also: potency is read from the fitted curve at half-maximal effect; % is scaled to controls: 0 for no effect and ±100 for the full control effect; nearly all actives have a fitted effect of over 55% in size
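Cell growth measured by CellTiter-Glo luminescence after a minimum 48 h, 37 C compound exposure with 20 nM CPT in Tdp1-knockout DT40 cells stably expressing hTDP1, seeded 400/well; qHTS titration format.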
MCF10A rerep – inducers of DNA re-replication in MCF 10A breast cells. AID 624296. MCF 10A DNA re-replication, Hoechst nuclear intensity, 48 h. Potency, µM (series often up to 46.1 µM), inactives show at the highest dose activity, positive = re-replication, most hits filed as activators. actives 2.9% (n = 350,000); also: potency is read from the fitted curve at half-maximal effect; % of control where 0% means no effect; nearly all actives have a fitted effect of over 50% in size
IL1B secr inh – inhibitors of inflammasome signaling (IL-1 beta secretion) | THP-1 LPS/ATP IL-1B secretion, AlphaLISA, 16 h; active compounds read low | activity change, % at 57.5 µM | actives 4.7% (n = 360,000) | AID 743279; in the data active = activity change below about -50%; inconclusive = mostly about -30% to -49%; also: % is scaled to controls: 0 for no effect and ±100 for the full control effect
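Secreted IL-1B measured by AlphaLISA bead assay after 16 h compound exposure of THP-1 cells; compounds (final up to 57.5 uM) added 1 h before LPS (250 ng/mL) and ATP (1.25 mM) stimulation; lower signal means less secretion.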
TDP1 cell noCPT – qHTS for Inhibitors of human tyrosyl-DNA phosphodiesterase 1 (TDP1): qHTS in cells in absence of CPT; DT40 Tdp1-/- hTDP1 cells, no CPT, ATP luminescence, 48 h; Potency, µM (titrated, usually from 46.2 µM), for the others: at the highest dose activity change, negative = growth inhibition, hits mostly inhibitors; actives 15% (n = 420,000); AID 686978, 2013; also: potency is read from the fitted curve at half-maximal effect; % is scaled to controls: 0 for no effect and ±100 for the full control effect; nearly all actives have a fitted effect of over 55% in size
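Chicken DT40 Tdp1-/- cells stably complemented with human TDP1 were seeded at 400 cells/well with DMSO in place of 20 nM camptothecin. After compound pinning, cells grew at least 48 hr at 37 °C; viability read by CellTiter-Glo luminescence.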
Chronic BCR inh – chronic active BCR signaling inhibition; ABC-DLBCL IkBa-CBG/CBR reporter, luminescence ratio, 4 h; Potency, µM (titrated, usually from 46.1 µM), for inactives: at the top dose activity change, negative = inhibition, actives largely listed as inhibitors; actives 0.05% (n = 340,000); AID 493014; active = well fitted inhibition curve with a large enough effect in the signal ratio, with a control signal flat, not every such curve was filed as active; inconclusive = small, poorly fitted or top-dose-only effect, or effect the other way, or a change in a side signal; the % refers to the signal ratio;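 also: potency is read from the fitted curve at half-maximal effect; plate controls were basal doxycycline-induced cells for no effect and cells given 10 µM MG132 for full effect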
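Concentration-response series (up to 46 uM) were applied to TMD8 dual-reporter cells for 4 h at 37C with doxycycline. Green/red ratio, after filter-overlap correction, defined %Activity; red signal alone was normalised to basal cells and zero luminescence.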
* hit, by the source's call; ? = inconclusive; nt = not tested or not shown; [ ] = dose if it differs, or a comment. Unless noted, calls follow the shape of the dose curve; as a rule, active = well fitted curve in the direction sought with a large enough effect; inconclusive = small, poorly fitted or top-dose-only effect, or another doubt; inactive = no such curve, though single readings can be large; an effect the other way counts as inactive or inconclusive.

SMILES	SW480 rereplic	DT40 TDP1 CPT	MCF10A rerep	IL1B secr inh	TDP1 cell noCPT	Chronic BCR inh
CCn1c(CNc2ccccc2Cl)nnc1SCCN1CCCCC1	6.2%	18.4µM*	-0.5%	-7.6	16.4µM*	2.4%
Cc1cc([N+](=O)[O-])ccc1NC(=O)CN1C2CCC1CC(NC(=O)NC13CC4CC(CC(C4)C1)C3)C2 (configuration not stated)	2.7%	14.6µM*	-2.1%	?	5.17µM*	-4.7%
COc1cccc(-c2cnc(C(O)c3ccc(Cl)cc3C)[nH]2)c1 (configuration not stated)	nt	23.1µM*	nt	11.6	16.4µM*	nt
Cc1ccc(S(=O)(=O)NCc2ccncc2)cc1	?	4.11µM*	?	42.4	3.66µM*	-4.9%
CCOc1ccc(NC(=O)CSc2nnc(-c3ccccc3Cl)n2Cc2ccco2)cc1	3.1%	20.6µM*	1.7%	-2.4	18.4µM*	?
O=C(NCCCN1CCN(c2ccccc2)CC1)Nc1ccccc1C(F)(F)F	-4.1%	1.7%	4.9%	-3.7	?	3.4%
CC(=O)c1ccc(Nc2nc(C(N)C3CCCCC3)cs2)cc1 (configuration not stated)	nt	13µM*	nt	nt	11.6µM*	nt
CCOc1ccc(S(=O)(=O)NC2CCCCC2C)cc1 (configuration not stated)	1.4%	?	-6.7%	0.0	?	nt
COc1cc(=O)n2c(c1C(=O)N(C)Cc1nonc1C)CCN(Cc1ccsc1)CC2	nt	7.1%[9.04 µM]	nt	nt	-9.4%	nt
Cc1cc(OCC(=O)OCC(=O)Nc2ccc(Cl)cn2)ccc1Cl	?	6.2%	-5.7%	11.8	9.2%	5.5%
COc1ccc2oc(=N)c(C(=O)Nc3ccc(Cl)cc3)cc2c1	13.6%	-7.8%	2.7%	13.8	12.8%	-1.4%
Cc1cc2occ(CC(=O)N(C)CC(=O)Nc3ccccc3Cl)c2cc1C	-2.1%	10.1%	-2.4%	-15.6	?	-12.5%
CCc1ccc(Nc2n[n+](-c3ccccc3)c(/C=C/c3ccccc3)s2)cc1	nt	nt	nt	nt	nt	-2.3%
C[C@@H]1[C@H](c2ccccc2)OCCS(=O)(=O)N1Cc1ccc(Cl)cc1	nt	11.2µM*	nt	nt	10µM*	nt
COc1ccc(C(=O)c2cn(Cc3ccc(F)cc3)c3c(F)cc(F)cc3c2=O)cc1	nt	?	nt	nt	23.1µM*	nt
Cc1ccc(S(=O)(=O)Nc2c(NC3CCCCC3)c3ccccc3oc2=O)cc1	?	?	10.6%	?	0.7%	?
CCC(CO)Oc1cc(NC(=O)c2ccccc2[N+](=O)[O-])c2ncn(C(C)C)c2c1 (configuration not stated)	1.6%	16.4µM*	20.6%	-0.7	?	0.9%
CCc1ccc(Nc2n[n+](-c3ccccc3)c(-c3c(Cl)cccc3Cl)s2)cc1	?	23.1µM*	?	-91.8*	14.6µM*	?
Cc1cccn2cc(-c3ccc(S(=O)(=O)N4CCOCC4)cc3)nc12	-4.3%	?	1.2%	28.7	16.4µM*	?
CN1CCN(C(=O)CSc2nc(-c3cccs3)cc(-c3cccs3)c2C#N)CC1	?	?	20.6µM*	-28.2	18.4µM*	?
COc1ccccc1Cc1c(-c2ccco2)nc2ccc(Br)cn12	nt	10.3µM*	nt	-4.7	20.6µM*	nt
O=[N+]([O-])c1ccc2c(c1)-c1ccccc1C2=NO	-0.2%	18.4µM*	20.6%	-74.7*	16.4µM*	nt
Cc1ccccc1-c1cnc2c(c1)C(=O)N([C@H](C)CO)C[C@@H](C)[C@H](CN(C)C(=O)c1ccncc1)O2	nt	5.1%	nt	-6.3	4.7%	nt
CC1(C(=O)Nc2ccccc2)CCN1C(=O)Cc1ccc(-c2ccccc2)cc1 (configuration not stated)	nt	23.1µM*	nt	-6.5	18.4µM*	nt
COc1ccccc1N1CCN(C(CNS(=O)(=O)c2ccc(C)cc2)c2cccnc2)CC1 (configuration not stated)	9.3%	?	20.9%	-4.1	7.31µM*	-0.1%
SMILES	SW480 rereplic	DT40 TDP1 CPT	MCF10A rerep	IL1B secr inh	TDP1 cell noCPT	Chronic BCR inh
CCOC(=O)N/N=C\c1ccc(OC/C=C/c2ccccc2)cc1	?	-27.0%	-0.2%	-16.6	22.5%	-0.2%
O=C(CCC1N=C2c3ccccc3N=C(SCC(=O)Nc3ccccc3F)N2C1=O)NCc1cccs1 (configuration not stated)	nt	-23.8%	nt	nt	-26.7%	nt
CNc1c([N+](=O)[O-])cnn1-c1cccc(Cl)n1	-159.9%	-0.4%	-1.4%	9.3	0.2%	1.3%
CCc1ccc(NC(=O)CSC2=Nc3ccccc3C3=NC(CCC(=O)NCc4cccs4)C(=O)N23)cc1 (configuration not stated)	nt	?	nt	nt	?	-21.1%
COc1ccc(C2/C(=C(/O)c3ccc(F)cc3)C(=O)C(=O)N2CCCN2CCOCC2)cc1OC (configuration not stated)	0.9%	-2.4%	6.8%	15.7	-11.2%	-0.1%
COc1ccc(NC(=O)CSc2nccn2Cc2ccco2)cc1OC	-1.5%	-28.3%	-7.0%	35.4	-15.4%	-4.3%
COc1ccccc1N1CCN(C(CNS(C)(=O)=O)c2cccnc2)CC1 (configuration not stated)	-126.9%	1.9%	-4.4%	13.5	-13.0%	?
O=C(CSc1ccc(-c2nc3ccccc3[nH]2)cn1)N1CCN(C(=O)c2ccco2)CC1	-16.8%	23.1µM*	-0.9%	8.4	?	?
Cc1ccccc1Cc1c(C)nc2c(C(=O)NCc3ccco3)cnn2c1C	?	14.1µM*	?	?	?	?
CCOC(=O)CN1C(=O)C(=O)N(Cc2ccccc2F)C1=O	-4.3%	9.7%	0.0%	15.4	5.6%	4.2%
Cc1ccc(C(=O)NCC(=O)OCC(=O)Nc2ccccc2C#N)s1	-6.7%	-10.8%	-1.1%	14.4	-2.7%	?
CC(=O)Nc1cc(-c2cccc(CO)c2)cn2c(-c3ccc(F)cc3)cnc12	nt	23.1µM*	nt	-22.8	?	nt
CCN(CC)C(=O)CSc1nc2c(sc(=S)n2-c2ccccc2)c(=O)[nH]1	-29.4%	0.0%	0.651µM*	1.4	7.0%	10.6%
COc1cccc(CNS(=O)(=O)c2cc(Br)cc3c2N(C(C)=O)C(C)C3)c1 (configuration not stated)	1.8%	-8.4%	-1.7%	-5.4	?	?
CCn1c(-c2ccccc2SC)n[nH]c1=S	25.3%	14.9%	-41.5%	-7.5	16.4µM*	-1.3%
N/C(=N\c1nc2ccccc2o1)NC(=O)c1ccccc1Br	-0.8%	?	-2.0%	33.7	16.4µM*	?
CCCCn1c(=O)n(Cc2cccc(F)c2)c(=O)c2c1ncn2Cc1ccco1	-0.5%	?	16.1%	-21.7	?	?
Clc1ccc2nc(-c3ccco3)c(Cc3ccccc3)n2c1	nt	16.4µM*	nt	-5.6	?	nt
O=C(N/N=C/C(Br)=C/c1ccccc1)c1n[nH]c2c1CCC2	?	2.59µM*	?	-11.8	4.11µM*	?

Screening results: PubChem, National Center for Advancing Translational Sciences (NCATS)
